# Assay results from PubChem BioAssay.
# Activity calls are given as the source filed them.
# Tests used:
# [1] = optical density shifts of acrAB sulA E. coli – strain DRC41, OD650, 48 h, E. coli filamentation inducer project, primary screen (AID 1152); conditions: higher = more signal, called active from +8 up or from −8 down;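 also: E. coli MC1000 strain DRC41 lacking acrAB efflux pump and sulA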
# [2] = probe aLefty1 binding on compound microarray – biochemical, small-molecule microarray, 635/667 nm fluorescence, primary screen (AID 1153); conditions: higher = more signal;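 also: score merges spot fluorescence with signal-to-noise ratio from the scanned slide images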
# [3] = plasmodial surface anion channel blockers, osmotic lysis – cell-based, P. falciparum Indochina, OD700, 1 h, primary screen (AID 1154); conditions: P. falciparum Indochina infected RBC osmotic lysis, higher = more signal, called active from +8 up or from −8 down
# [4] = plasmodial surface anion channel blockers, osmotic lysis – cell-based, P. falciparum Indochina, OD700, 2 h, primary screen (AID 1155);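 also: lysis reports solute entry through the parasite surface anion channel PSAC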; conditions: P. falciparum Indochina infected erythrocytes, higher = more signal, called active from +8 up or from −8 down
# [5] = changes in parasitized red cell lysis, either direction – P. falciparum Indochina, OD700, 3 h, PSAC antagonist project, primary screen (AID 1156); conditions: P. falciparum-infected erythrocytes, osmotic lysis, higher = more signal, called active from +8 up or from −8 down
# [6] = plasmodial surface anion channel blockers, osmotic lysis – cell-based, P. falciparum Indochina, OD700, 18 h, primary screen (AID 1157); conditions: P. falciparum Indochina infected erythrocytes, osmotic lysis OD700, 18 h; higher = more signal, called active from +8 up or from −8 down
# [7] = S6 kinase pathway phospho-S6 level changes – cell-based, A549, cytoblot, luminescence, serum-stimulated, primary screen (AID 1158); conditions: 5 h, higher = more signal;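 also: serum-stimulated A549 lung adenocarcinoma cells; signal is phosphorylated S6 detected by cytoblot immunostaining with HRP secondary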
# [8] = target: NADPH oxidase 2 (Homo sapiens) (UniProt P04839); test: compounds shifting NOX2 Amplex Red fluorescence – cell-based, HEK293-NOX2, PMA-stimulated, NOX inhibitor project, primary screen (AID 1159); conditions: 45 min, higher = more signal, called active from +8 up or from −8 down; also: test concentration not given here
# Sequence of NADPH oxidase 2 (Homo sapiens) (P04839 whole entry, looked up): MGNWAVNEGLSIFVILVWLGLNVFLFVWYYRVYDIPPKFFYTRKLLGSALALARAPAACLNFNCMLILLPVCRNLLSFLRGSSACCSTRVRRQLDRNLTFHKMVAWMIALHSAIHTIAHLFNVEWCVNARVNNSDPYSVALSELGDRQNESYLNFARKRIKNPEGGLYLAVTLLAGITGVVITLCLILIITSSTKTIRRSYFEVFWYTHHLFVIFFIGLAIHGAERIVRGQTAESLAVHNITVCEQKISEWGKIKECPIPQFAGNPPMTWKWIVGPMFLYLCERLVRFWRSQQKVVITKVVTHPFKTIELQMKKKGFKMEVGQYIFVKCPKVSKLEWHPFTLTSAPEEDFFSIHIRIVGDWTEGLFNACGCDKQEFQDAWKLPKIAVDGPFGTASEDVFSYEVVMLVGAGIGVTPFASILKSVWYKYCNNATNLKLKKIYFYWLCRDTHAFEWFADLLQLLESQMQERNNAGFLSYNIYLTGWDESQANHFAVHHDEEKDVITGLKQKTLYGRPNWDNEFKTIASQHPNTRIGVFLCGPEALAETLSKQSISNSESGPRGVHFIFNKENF
# [9] = target: NADPH oxidase 4 (Homo sapiens) (UniProt Q9NPH5); test: compounds shifting NOX4 Amplex Red fluorescence – cell-based, HEK293-NOX4, tetracycline-induced, NOX inhibitor project, primary screen (AID 1160); conditions: HEK293-NOX4, Amplex Red H2O2 fluorescence, 45 min; higher = more signal, called active from +8 up or from −8 down
# Sequence of NADPH oxidase 4 (Homo sapiens) (Q9NPH5 whole entry, looked up): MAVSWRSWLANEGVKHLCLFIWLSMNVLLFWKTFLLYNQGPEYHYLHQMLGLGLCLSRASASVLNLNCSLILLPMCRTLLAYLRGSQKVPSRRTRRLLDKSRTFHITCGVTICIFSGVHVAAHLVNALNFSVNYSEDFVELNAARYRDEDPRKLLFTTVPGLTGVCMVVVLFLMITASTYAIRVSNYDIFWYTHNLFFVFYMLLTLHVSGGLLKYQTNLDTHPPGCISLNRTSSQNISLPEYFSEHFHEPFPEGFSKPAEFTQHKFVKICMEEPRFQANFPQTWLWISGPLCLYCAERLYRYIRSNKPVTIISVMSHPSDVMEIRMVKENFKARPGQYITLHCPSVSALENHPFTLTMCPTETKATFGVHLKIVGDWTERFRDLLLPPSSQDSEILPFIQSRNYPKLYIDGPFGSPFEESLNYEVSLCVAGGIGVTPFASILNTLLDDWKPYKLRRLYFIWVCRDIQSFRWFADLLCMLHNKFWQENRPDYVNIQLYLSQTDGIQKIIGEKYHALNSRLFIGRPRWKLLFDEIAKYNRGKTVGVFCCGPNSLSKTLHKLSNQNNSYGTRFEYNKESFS
# [10] = target: NADPH oxidase 5 (Homo sapiens) (UniProt Q96PH1); test: compounds shifting NOX5 Amplex Red fluorescence – cell-based, HEK293-NOX5, NOX inhibitor project, primary screen (AID 1161); conditions: HEK293-NOX5, ionomycin, 45 min, higher = more signal
# Sequence of NADPH oxidase 5 (Homo sapiens) (Q96PH1 whole entry, looked up): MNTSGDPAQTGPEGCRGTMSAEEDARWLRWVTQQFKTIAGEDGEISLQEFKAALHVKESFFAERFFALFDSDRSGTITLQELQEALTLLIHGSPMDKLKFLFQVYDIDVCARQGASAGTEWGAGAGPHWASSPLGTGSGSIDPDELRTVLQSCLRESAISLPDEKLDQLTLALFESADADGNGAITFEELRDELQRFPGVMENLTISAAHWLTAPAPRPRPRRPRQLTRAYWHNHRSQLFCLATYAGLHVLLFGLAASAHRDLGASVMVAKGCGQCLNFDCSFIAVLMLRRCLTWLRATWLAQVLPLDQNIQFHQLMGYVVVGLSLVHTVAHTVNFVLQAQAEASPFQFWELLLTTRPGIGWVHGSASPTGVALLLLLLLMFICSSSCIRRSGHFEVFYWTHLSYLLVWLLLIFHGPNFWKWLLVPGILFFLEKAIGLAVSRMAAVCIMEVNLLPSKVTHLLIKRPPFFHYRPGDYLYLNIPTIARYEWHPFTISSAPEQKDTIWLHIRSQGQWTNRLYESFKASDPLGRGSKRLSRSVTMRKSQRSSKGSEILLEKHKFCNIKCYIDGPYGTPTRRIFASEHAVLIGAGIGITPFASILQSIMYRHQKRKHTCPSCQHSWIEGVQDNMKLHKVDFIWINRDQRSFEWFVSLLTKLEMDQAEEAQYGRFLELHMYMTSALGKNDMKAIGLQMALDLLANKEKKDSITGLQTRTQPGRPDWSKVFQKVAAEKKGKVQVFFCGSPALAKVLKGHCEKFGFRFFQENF
# [11] = compound effects on lung adenocarcinoma cell viability – A549, calcein-AM fluorescence, 48 h, basal, profiling panel (AID 1162); conditions: higher = more signal; also: test concentration not given here
# [12] = compound effects on differentiated 3T3-L1 adipocyte viability – cell-based, 3T3-L1 adipocytes, calcein-AM fluorescence, 48 h, basal, profiling panel (AID 1163); conditions: 3T3-L1 adipocytes viability, higher = more signal; also: test concentration not given here
# [13] = compound effects on hepatocellular carcinoma cell viability – HepG2, calcein-AM fluorescence, 48 h, basal, profiling panel (AID 1164); conditions: higher = more signal; also: test concentration not given here
# [14] = compound effects on multiple myeloma cell viability – MM1S, calcein-AM fluorescence, 48 h, basal, profiling panel (AID 1165); conditions: higher = more signal; also: test concentration not given here
# [15] = calcein-AM signal in unstimulated myeloma cells – cell-based, calcein-AM fluorescence, 48 h, PK04 Diversity Set, profiling panel (AID 1166); conditions: RPMI8226 myeloma viability, higher = more signal;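 also: cells grown under basal conditions without added stimulus; test concentration not given here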
# [16] = JC-1 mitochondrial signal, unstimulated HepG2 cells – cell-based, JC-1 fluorescence, 24 h, 100 nL compound, profiling panel (AID 1167); conditions: HepG2 mitochondrial potential, higher = more signal; also: test concentration not given here
# [17] = JC-1 mitochondrial signal, unstimulated adipocytes – cell-based, JC-1 fluorescence, 3T3-L1 adipocytes, 24 h, 100 nL compound, profiling panel (AID 1168); conditions: JC-1 mitochondrial fluorescence, higher = more signal, called active from +8 up or from −8 down; also: test concentration not given here
# [18] = JC-1 mitochondrial signal, unstimulated myeloma cells – cell-based, JC-1 fluorescence, RPMI8226, 24 h, 100 nL compound, profiling panel (AID 1169); conditions: JC-1 mitochondrial potential fluorescence, higher = more signal; also: test concentration not given here
# [19] = JC-1 mitochondrial signal, unstimulated MM1S myeloma – cell-based, JC-1 fluorescence, 24 h, 100 nL compound, profiling panel (AID 1170); conditions: MM1S mitochondrial potential, higher = more signal; also: test concentration not given here
# [20] = resazurin metabolic signal in A549 cells – cell-based, resazurin fluorescence, 24 h, PK04 Diversity Set, profiling panel (AID 1171); conditions: A549 viability, higher = more signal, called active from +8 up or from −8 down; also: test concentration not given here
SMILES,z-score [1],composite z-score [2],z-score [3],z-score [4],z-score [5],z-score [6],z-score [7],z-score [8],z-score [9],z-score [10],z-score [11],z-score [12],z-score [13],z-score [14],z-score [15],z-score [16],z-score [17],z-score [18],z-score [19],z-score [20]
NCCCCCNC(=O)[C@@H]1C[C@@H]2C(=O)N[C@@H](Cc3ccccc3)C(=O)N2[C@@H]1c1ccc(O)cc1,-1.16 (inactive),0.176,1.24 (inactive),0.24 (inactive),-0.648 (inactive),-0.116 (inactive),-0.358,0.713 (inactive),0.539 (inactive),-0.657,-0.119,0.588,-0.0207,-1.4,-0.0144,0.181,-0.0278 (inactive),0.00631,0.397,-0.0029 (inactive)
O=C(CS)NCCCCCCNC(=O)[C@@H]1C[C@@H]2C(=O)N[C@@H](Cc3ccccc3)C(=O)N2[C@@H]1c1cccc(OCCO)c1,-0.92 (inactive),-0.073,4.39 (inactive),0.198 (inactive),0.839 (inactive),0.0799 (inactive),-0.775,1.75 (inactive),0.728 (inactive),-0.131,-0.55,0.363,0.371,-0.204,0.537,-1.28,0.476 (inactive),0.198,-0.143,-0.436 (inactive)
C=C(CCCC)/C(=C/C[C@H](OC(C)=O)c1ccccc1OCCO)c1cc(C(=O)OC)ccc1OC,1.02 (inactive),-0.0046,15.1 (active),0.621 (inactive),2.54 (inactive),-1.43 (inactive),0.708,0.254 (inactive),0.101 (inactive),-1.92,0.379,1.66,-0.418,-1.36,-1.93,2.79,0.63 (inactive),0.275,0.0208,0.423 (inactive)
COC(=O)[C@@]1(Cc2ccccc2)[C@H]2c3cc(C(=O)N(C)C)n(Cc4ccsc4Br)c3C[C@H]2CN1C(=O)c1ccccc1,-0.775 (inactive),1.04,6.57 (inactive),1.07 (inactive),0.923 (inactive),1.25 (inactive),-0.259,-0.111 (inactive),0.106 (inactive),0.723,0.209,-1.34,0.369,-1.13,-1.34,1.17,0.332 (inactive),-0.776,-2,-2.34 (inactive)
COC(=O)[C@@]1(Cc2ccc(F)cc2)[C@H]2c3cc(C(=O)N(C)C)n(Cc4cc(F)c(F)c(F)c4)c3C[C@H]2CN1C(=O)c1ccccc1,-1.42 (inactive),0.5,4.21 (inactive),0.548 (inactive),0.365 (inactive),1.16 (inactive),-0.359,0.525 (inactive),2.18 (inactive),1.26,-0.917,-0.147,0.178,-0.711,-1.93,0.345,-1.26 (inactive),-0.803,-1.75,-2.68 (inactive)
C=CCN1C(=O)[C@@]2(Cc3ccccc31)N=C(c1ccc(OCCCO)cc1)O[C@H]2c1ccccc1,0.613 (inactive),0.481,14.6 (active),3.47 (inactive),3.29 (inactive),1.35 (inactive),0.104,-2.01 (inactive),-0.253 (inactive),-2.65,-0.914,-0.107,-1.38,-3.23,-2.16,-0.927,0.133 (inactive),-0.942,-1.29,-1.99 (inactive)
C=C(COC)C(=O)CC[C@@H](OC(C)=O)c1ccc(CO)o1,0.0488 (inactive),0.0371,0.116 (inactive),-0.47 (inactive),0.195 (inactive),-0.38 (inactive),-0.142,0.663 (inactive),0.0844 (inactive),0.46,-0.97,0.186,0.473,-0.0988,-0.355,-0.799,0.195 (inactive),-0.548,-0.066,0.188 (inactive)
COC(=O)C(CC#Cc1ccc2c(c1)[C@]1(C(=O)N2)[C@H](c2ccc(OCCO)cc2)N2[C@H](c3ccccc3)[C@H](c3ccccc3)OC(=O)[C@H]2[C@@H]1C(=O)Nc1nc2ccccc2s1)C(=O)OC,1.99 (inactive),-0.0611,4.42 (inactive),1.76 (inactive),0.66 (inactive),1.82 (inactive),-0.206,1.18 (inactive),0.786 (inactive),1.03,0.214,0.368,0.94,-2.56,-2.73,-2.98,1.67 (inactive),-1.11,-1.29,0.84 (inactive)
COc1ccc(CCNC(=O)[C@@]2(Sc3ccc(C)cc3)CC(=O)N(C(C)C)[C@@H]2c2ccc(CO)cc2I)cc1,-0.0322 (inactive),-0.104,5.56 (inactive),0.428 (inactive),0.445 (inactive),-0.135 (inactive),0.394,0.446 (inactive),-0.641 (inactive),1.22,1.68,0.345,0.0217,-3.07,-2.32,0.529,-0.139 (inactive),-0.686,-0.942,-0.192 (inactive)
COC(=O)[C@@]1(Cc2ccc(OC)cc2)[C@@H]2C(=CC(=O)[C@H]2CC(=O)C(=O)N2CCCC2)CN1C(=O)c1ccccc1,-0.97 (inactive),0.114,5.48 (inactive),0.368 (inactive),1.51 (inactive),1.18 (inactive),0.0866,0.143 (inactive),1.54 (inactive),1.14,-0.0504,-0.386,-0.167,-0.565,-1.17,0.718,-0.407 (inactive),-0.356,-1.69,0.408 (inactive)
C[N+](C)(C)CCCCCCNC(=O)[C@@H]1C[C@@H]2C(=O)N[C@@H](Cc3ccccc3)C(=O)N2[C@@H]1c1cccc(OCCO)c1,1.49 (inactive),0.0588,10.1 (active),1.34 (inactive),1.42 (inactive),0.349 (inactive),0.0757,1.39 (inactive),1.66 (inactive),1.05,0.741,0.0098,0.417,0.653,0.925,-0.432,0.543 (inactive),-0.267,-0.544,0.898 (inactive)
C=C[C@@H](COC(=O)OC(C)(C)C)N(Cc1ccc(OC)cc1)S(=O)(=O)c1ccc(Br)cc1,-1.13 (inactive),-0.0094,1.4 (inactive),-0.0352 (inactive),-0.856 (inactive),-0.0871 (inactive),-0.273,-0.348 (inactive),0.525 (inactive),-1.28,1.39,0.332,-0.002,-3.08,-1.36,-0.997,-0.239 (inactive),-0.525,0.101,1.74 (inactive)
COC(=O)[C@@]1(Cc2ccc(F)cc2)[C@H]2c3cc(C(=O)N(C)C)n(Cc4ccccc4)c3C[C@H]2CN1C(=O)c1ccccc1,-1.39 (inactive),0.342,2.6 (inactive),0.672 (inactive),0.657 (inactive),1.23 (inactive),-0.231,1.01 (inactive),0.734 (inactive),1.89,-0.799,-0.184,-0.344,-0.812,-0.997,0.746,-0.85 (inactive),-0.28,-0.529,-0.631 (inactive)
COc1ccc(C#Cc2ccc3c(c2)[C@]2(C(=O)N3)[C@H](C(=O)Nc3nc4ccccc4s3)[C@H]3C(=O)O[C@H](c4ccccc4)[C@H](c4ccccc4)N3[C@@H]2c2ccc(O)cc2)cc1,0.663 (inactive),1.1,-0.383 (inactive),0.53 (inactive),-6.71 (inactive),0.957 (inactive),-0.249,0.548 (inactive),0.792 (inactive),-2.5,-0.151,0.341,0.949,-0.561,-1.37,-3.71,-0.298 (inactive),-1.02,-1.18,0.279 (inactive)
O=C1C[C@@](C(=O)NC2CC2)(c2ccc([N+](=O)[O-])cc2)[C@@H](c2ccc(CO)cc2I)N1C1CCCCC1,-0.178 (inactive),-0.034,16.5 (active),2.28 (inactive),3.03 (inactive),0.797 (inactive),-0.552,1.37 (inactive),0.666 (inactive),2.04,0.147,-0.536,0.522,-1.77,-1.17,0.575,-0.604 (inactive),-0.36,-0.993,0.0067 (inactive)
CC1(C)[C@@H]2CC(C(O)C3C=CC4C(=O)N(c5ccccc5)C(=O)C4N3Nc3ccc([N+](=O)[O-])cc3)=C[C@H]1C2 (stereo not given in full),-1.03 (inactive),0.404,14.3 (active),2.98 (inactive),2.92 (inactive),1.56 (inactive),-0.539,-0.0932 (inactive),-1.02 (inactive),-2.02,-0.0923,-0.484,-0.0345,0.114,0.287,-1.41,-2.48 (inactive),0.428,-1.09,0.539 (inactive)
CC(C)C(=C=CC[C@@H](O)c1ccc(OCCO)cc1)C[C@@H](O)COCc1ccccc1,1.45 (inactive),0.0341,8.51 (active),-0.15 (inactive),0.776 (inactive),-0.46 (inactive),4.27,-2.13 (inactive),-0.915 (inactive),-2.41,2.2,1.46,1.2,-0.619,0.471,1.52,0.404 (inactive),-0.147,-1.11,0.343 (inactive)
